Laboratory results from the OligoGym collection.

The sequences below were run against DSPP (assay: pooled miR-30 sensor sort-seq; sequence = guide strand). Details: shRNA.
Note: reference of the scale not given here.

Row | Sequence | sensor-assay potency score (higher = more potent)
1 | TTCACTTGTATTACCCTCGTTT | 0.22
2 | TTTCTCTTGCTGTTGATCTGAG | -0.329
3 | TTCACTGCTATCACTGCTGTTG | -0.29
4 | TATCACTGTCATCATCTTCTGC | -0.312
5 | TACTATCTGAATTTTGACCTAT | 0.43
6 | TTCTCTATGGTTGAGCTTCTGG | -0.413
7 | TTTTTCGACATGTCTCTCCAGT | -0.00978

Each sequence was assayed against DTNBP1 in the same assay as above. Details: shRNA.

Row | Sequence | sensor-assay potency score (higher = more potent)
8 | TAAAACAACCTGGCTTTCCAGG | -0.923
9 | ATTTTTCTTGTAATTCTCCAGT | -0.545
10 | TGACTTGTCACTTAAAGTCTTC | -0.418
11 | TCATCGGACTGAACAACGGGGG | -0.232
12 | TCACTTAAAGTCTTCAGCCCGG | -0.801
13 | TTCCTCAAAAAACTTCTGCCGC | -0.552
14 | TCTAGTTCAGCTTTGAAGGTTT | 0.0978
15 | TATTTTTCTTGTAATTCTCCAG | -0.412
16 | TTTCTTGTAATTCTCCAGTTGC | -0.554
17 | TTTGCTTCTCTTGACTTGTCAC | 0.23
18 | TTTTCTTGTAATTCTCCAGTTG | -0.365
19 | TAAGTCTTCCAGATGCAGCAGG | -0.317

These sequences were tested against DTX1 in the same assay as above. Details: shRNA.

Row | Sequence | sensor-assay potency score (higher = more potent)
20 | TTGAAGTAGATGAGGTAGCAGA | -0.853
21 | TTTGTAGAACTGCTCAGTCATC | -1.13
22 | TATCTTCGAACCACATCCTCGG | 0.116
23 | TTGCGGTGAACTTCTTCCCGGG | -0.0133
24 | TTGACCAGCAGGCACTGCTGGC | -1.17
25 | TTGGATCCAAACTCGGTCTTGT | 0.0701
26 | TTGGTCTTGCGGCACACCCCGG | -0.985
27 | TGTCTAGGTAGCTAGCGTCCGG | -0.967
28 | TTGTTGGGTAGATAGCAGTGGC | -0.92
29 | TTCATCTGCGACATGCTGTTGA | 0.174
30 | TTCTTTTGTAGAACTGCTCAGT | -0.299
31 | TTTAAGGTGCTTCTTCTTGGTC | -0.486
32 | TTTGAAAAGAGCAATCGCTGGC | 0.224
33 | TAGATGAGGTAGCAGAAGCCTA | -1.12
34 | TATTTCTCCACCCACAGTGGGA | -0.561
35 | TAGAACTGCTCAGTCATCTGGG | 0.451
36 | TCTTCGAACCACATCCTCGGGA | -0.159
37 | TTCACCTTCTGCATGTATCTTC | 0.43
38 | TGAGGTTGGATCCAAACTCGGT | -0.565
39 | TGTCTCTTCTCTTCCAGCCTGG | 0.154
40 | TCTAGGTAGCTAGCGTCCGGGT | -1.53
